Measurements from article PMC5540273 (PLoS ONE, 2017).

What follows are molecules tested on ACVR1. Conditions: concentration: 1 μM,replicates: in singlicate; n = 1.
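Note: KINOMEscan kinase panel screen.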

| Structure (SMILES) | %Inh [%] |
| --- | --- |
| CN1CCN(CCNc2nc3cc(Oc4ccc(NC(=O)Nc5cc(C(F)(F)F)ccc5F)cc4)ccc3[nH]2)CC1.Cl.Cl [GW768504] | 0 |
| COc1cccc(OC)c1C(=O)Nc1cccc(-c2nn3ccccc3c2-c2ccnc(Nc3cccc(F)c3)n2)c1 [GSK361065] | 17 |
| CC(=O)Nc1ccc(-c2cc3ncnc(SCC(=O)O)c3s2)cc1 | 0 |
| COC(=O)c1cccc(NC(=O)NC2CCN(c3ccnc(Nc4cc(OC)c(OC)c(OC)c4)n3)C2)c1 (stereo not drawn) [GSK1379767] | 33 |
| NC(=O)Nc1sc(-c2ccc(F)cc2)cc1C(N)=O [GW789449] | 0 |
| CCOC(=O)N1CCC(n2cnc(-c3ccc(F)cc3)c2-c2ccnc(N)n2)CC1 [SB-219952] | 28 |
| C[C@@H]1CCN(C(=O)N2CCCC2)C[C@@H]1N(C)c1ncnc2[nH]ccc12 | 0 |
| COc1cccc(C2=C(Nc3cccc(Cl)c3)C(=O)NC2=O)c1 [SB-341556] | 65 |
| COC(=O)c1cccc(NC(=O)NC2CCN(c3ccnc(NCc4ccc(F)cc4)n3)CC2)c1 [GSK1379860] | 0 |
| O=C(Nc1ccc(Oc2ccc3nc(NC(=O)C4CC4)cn3n2)c(F)c1)c1cccn(-c2ccccc2)c1=O | 19 |
| Cn1ccc2ncnc(Oc3ccc(NC(=O)Nc4cncc(C(F)(F)F)c4)c(Cl)c3)c21 | 0 |
| CSc1nccc(-c2c(-c3ccc(F)cc3)ncn2CCCN2CCOCC2)n1.Cl [SB-217146] | 0 |
